CHT block: human CHT choline transport inhibition | hit rate 0.86% among 310,000 | B-score at 10 µM | CHT-expressing cells, membrane potential dye, choline response; active compounds read low | Q9GZV3;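 active = B-score over 3 SD under the library average, and starting fluorescence ratio not unusually high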;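 also: choline stimulus applied at its EC90 after an EC20 pre-addition; B-score computed on integrated fluorescence ratio after choline addition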
Target sequence (Q9GZV3 whole entry, looked up): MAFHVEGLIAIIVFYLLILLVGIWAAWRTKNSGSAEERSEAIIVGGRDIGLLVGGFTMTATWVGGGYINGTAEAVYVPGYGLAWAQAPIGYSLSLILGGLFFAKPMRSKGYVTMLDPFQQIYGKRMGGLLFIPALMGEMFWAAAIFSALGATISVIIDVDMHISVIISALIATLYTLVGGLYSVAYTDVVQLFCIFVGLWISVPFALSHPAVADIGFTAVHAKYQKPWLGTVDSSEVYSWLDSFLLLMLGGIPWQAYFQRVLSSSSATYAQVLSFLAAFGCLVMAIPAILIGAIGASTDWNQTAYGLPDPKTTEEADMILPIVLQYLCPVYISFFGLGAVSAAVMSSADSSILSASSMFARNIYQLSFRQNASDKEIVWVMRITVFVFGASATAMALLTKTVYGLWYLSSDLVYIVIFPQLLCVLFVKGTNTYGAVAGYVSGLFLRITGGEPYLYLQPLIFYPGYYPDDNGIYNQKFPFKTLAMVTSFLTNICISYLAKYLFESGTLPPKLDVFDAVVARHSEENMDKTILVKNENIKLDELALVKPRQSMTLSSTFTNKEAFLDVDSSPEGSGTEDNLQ
ANO1 block: mouse TMEM16A channel inhibition, primary screen. Q8BHY3. HEK293 TMEM16A/YFP iodide influx fluorescence, ionomycin. normalized B-score (activity score, 25-100; higher = stronger inhibition) at 10 µM. hit rate 1.2% among 310,000. AID 588511;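 active = ratio plate-corrected score three or more library SD toward inhibition, starting fluorescence score within five deviations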;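 also: score derived from kinetic fluorescence span divided by baseline fluorescence per well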
Kir21 block: Kir2.1 (mouse) channel inhibition. P35561. HEK293-Kir2.1, FluxOR thallium flux fluorescence; active compounds read low. B-score at 10 µM. hit rate 0.85% among 310,000;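 active = fluorescence ratio B-score at or below minus 3 SD of library scores, with starting-brightness B-score within 2 SD, cut at about -4.2 in these data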;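 also: channel flux triggered by added potassium and thallium sulfate stimulus; B-score of peak minus minimum fluorescence over baseline after thallium stimulus; more negative B-score means stronger Kir2.1 block with less thallium influx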
Rce1 inh: yeast Ras-converting enzyme inhibition; yeast membranes, quenched prenylated peptide cleavage fluorescence; hit rate 0.27% among 290,000; Q03530; calls only;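 active = fall in fluorescence gain of 50% or more versus controls, with final raw signal at or below 3038400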
CHT PAM: human CHT allosteric activation. Q9GZV3. CHT-expressing cells, membrane potential dye, choline EC20; active compounds read high; LV-AA mutant CHT in HEK293 cells. B-score at 10 µM. hit rate 0.49% among 310,000. AID 488977;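 active = initial fluorescence not abnormally high and integrated response B-score, plate-corrected, over 3 SD above library mean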
ANO1 activ: mouse TMEM16A channel activation, primary screen. HEK293 TMEM16A/YFP-H148Q/I152L, iodide quench fluorescence; active compounds read low. B-score at 10 µM. hit rate 0.3% among 340,000;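 active = fluorescence-ratio B-score plate-corrected deviation score at least 3 library SD below zero, with starting fluorescence score within 5 deviations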;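 also: channel opened by trigger with iodide after compound preincubation; score built on the fluorescence ratio of max minus min over baseline; more negative score means more quench and so TMEM16A activation or potentiation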
CHT inh conf: confirmation of human choline transporter CHT inhibitors | shares compounds with CHT block | CHT-expressing cells, choline membrane potential dye; LV-to-AA substituted CHT, HEK293 cells | CHT activity remaining % of control (active compounds read low), % at 10 µM | hit rate 70% among 2,400 | AID 493221;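 active = choline transporter activity left, mean of duplicates at 10 µM, below buffer-only control mean minus 3 SD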;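 also: depolarization triggered by choline at its EC90 following an EC20 pre-addition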
HEK293 CHT ctr: activity in parental HEK293 cells lacking CHT. shares compounds with CHT block. membrane potential dye, choline response; active = decrease or increase beyond buffer ±3SD. hit rate 4% among 2,400. membrane potential ratio readout (active if shifted either direction beyond buffer ±3SD; no single direction) at 10 µM;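 also: parental cells lack the transporter so any hit is non-specific; ratio is peak minus trough fluorescence over baseline after EC90 choline challenge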
CHT act confirm: human CHT activation, confirmatory screen; shares compounds with CHT PAM; CHT-expressing cells, membrane potential dye fluorescence (FDSS); % of choline EC20–EC90 response window; HEK293 expressing CHT LV-AA mutant; choline added at its EC20; activation, % at 10 µM; hit rate 91% among 2,500; AID 504833;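 active = primary screen active, with duplicate mean activation above negative control mean plus 3 SD, cut at about 11% in these data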
HEK293 MP dye: CHT activator counter-screen hit in parental HEK293 cells | shares compounds with CHT PAM | membrane potential dye fluorescence (FDSS); measured after EC20 choline addition | ratio readout change at 10 µM, hits read low | hit rate 62% among 2,500;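 active = duplicate-averaged ratio beyond 3 SD from buffer wells, up or down, though filed actives are nearly all decreases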
TMEM16A reconf: reconfirmed blocker of mouse TMEM16A calcium-activated chloride channel; shares compounds with ANO1 block; HEK293 TMEM16A/YFP-H148Q, iodide quench fluorescence; ionomycin added to raise cell calcium; inhibition, % at 10 µM; hit rate 39% among 2,300; AID 652189;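 active = mean duplicate percent inhibition, scaled so buffer wells are 0 and the reference blocker 100, over three buffer SD above buffer mean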
TMEM16A Ca cntr: calcium mobilization counter-screen hit for TMEM16A inhibitor series; shares compounds with ANO1 block; TMEM16A/YFP HEK293, Fluo4 calcium mobilization; calcium response (% of ionomycin), % at 10 µM; hit rate 2% among 2,300;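 active = duplicate-averaged calcium signal over 20% of the ionomycin maximum, relative to buffer baseline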;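 also: each well's signal is peak minus trough fluorescence divided by its pre-addition baseline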
YFP-HEK293 quench: parental YFP-HEK293 iodide quench counter-screen activity; 2,300 tested, under 10 active; ionomycin; shares compounds with ANO1 block; YFP ratio F(max-min)/F0 at 10 µM;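 active = yellow fluorescent protein signal ratio exceeding the buffer control mean by over 5 SD of those controls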;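 also: ratio is mean of duplicate wells from kinetic YFP trace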
ClC-1 rat inh: rat ClC-1 inhibition, TMEM16A specificity screen; CHO ClC-1-YFP, iodide influx fluorescence quench; iodide control reads 0, buffer control 100; ratio percent, % at 10 µM; AID 652236; shares compounds with ANO1 block; 2,300 tested, under 10 active;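 active = duplicate-mean ratio percent above the mean of iodide-only control wells, which defines zero, plus 5 of their SD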;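 also: higher percent means stronger block of ClC-1 iodide influx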
Of the large screens only hits and unclear results are named; the others gave an inactive call (follow-up assays come after a bar, where shown). Shown are actives, neighbours in structure and some others; about 3.2% of the full set was active somewhere.

N=C1c2ccccc2CN1c1ccc(F)c([N+](=O)[O-])c1	none | CHT act confirm 46 | HEK293 MP dye -26
O=[N+]([O-])c1ccc(N2CCCNCC2)c2ncccc12	CHT PAM 9.3 | CHT act confirm 48 | HEK293 MP dye -89
C=C1[C@H]2CC[C@H]3[C@]4(C)C[C@H](O[C@@H]5OC(CO)[C@@H](OSOOO)[C@H](OS(=O)(=O)O)[C@H]5OC(=O)CC(C)C)C[C@@H](C(=O)O)[C@H]4CC[C@]3(C2)[C@H]1O (stereo not given in full)	none (no result: CHT block, ANO1 block, Kir21 block, Rce1 inh, CHT PAM)
CCc1nc2ccc(N3CCN(C)CC3)cc2nc1CC	none
O=[N+]([O-])c1ccc(C[n+]2c(-c3ccccc3)cc(-c3ccccc3)cc2-c2ccccc2)cc1	Rce1 inh active | CHT act confirm 49 | HEK293 MP dye -47
CN1CCc2nc3sc(C(=O)NC4CC4)c(N)c3cc2C1	none
Nc1ccc2ccc3cccc[n+]3c2c1	none
CN1CCN(c2ncnc3c2cnn3C)CC1	none | CHT act confirm 52 | HEK293 MP dye -59
Cc1cc(-c2ccccc2)cc(C)[n+]1Cc1ccccc1	CHT PAM 7.4 | CHT act confirm 12 | HEK293 MP dye -29
COc1ccc(OCC(=O)N2CCCC(N3CCN(c4ccccc4C)CC3)C2)cc1 (stereo not given)	none
Nc1cccc2c1Cc1cc([N+](=O)[O-])ccc1-2	none (no result: CHT block, ANO1 block, Kir21 block, Rce1 inh, CHT PAM)
COc1ccc(NC(=O)c2cc([N+](=O)[O-])ccc2N2CCNCC2)cc1	none | CHT act confirm 54 | HEK293 MP dye -59
CCCCCn1c(=O)c(C(=O)NCc2ccncc2)c(O)c2ccccc21	ANO1 block 25 | CHT act confirm 31 | HEK293 MP dye inactive
CCN(CC)C1=NC(=[N+](CC)CC)c2ccccc21	CHT PAM 8.7 | CHT act confirm 64 | HEK293 MP dye -56
Clc1ccc(C(Cn2ccnc2)OCc2csc3c(Cl)cccc23)c(Cl)c1 (stereo not given)	none (no result: Kir21 block, Rce1 inh)
O=C1Nc2ccccc2/C1=C/c1cnc[nH]1	none | CHT act confirm 45 | HEK293 MP dye -30
Cc1ccc2cc(CNCCc3ccccc3C)c(=O)[nH]c2c1	none
COC(=O)C1=C(c2ccc(F)cc2OCc2ccccc2)C[C@@H]2CC[C@H]1N2C(=O)N1CCC(O)CC1	none (no result: CHT block, ANO1 block, Kir21 block, Rce1 inh, CHT PAM)
COC(=O)C1=C(c2ccc(F)cc2F)C[C@@H]2CC[C@H]1N2C(=O)N1CCCCC1	none (no result: CHT block, ANO1 block, Kir21 block, Rce1 inh, CHT PAM)
CC(=NCCCn1ccnc1)c1c(O)n(C)c(=O)n(C)c1=O	none | CHT act confirm 48 | HEK293 MP dye -34
CN1CCc2nc3sc(C#N)c(N)c3c(-c3cccs3)c2C1	CHT PAM 8.5 | CHT act confirm 39 | HEK293 MP dye -59
O=C(c1ccco1)c1cn(Cc2ccccc2)c2ccccc12	CHT PAM 7.4 | CHT act confirm 23 | HEK293 MP dye inactive
c1ccc(-c2[nH]c(-c3ccccc3)[n+](CC3CO3)c2-c2ccccc2)cc1 (stereo not given)	Kir21 block -6.8 | CHT act confirm 25 | HEK293 MP dye inactive
COC(=O)C1=C(c2cc3ccccc3o2)C[C@@H]2CC[C@H]1N2C(=O)NCc1ccco1	none
c1ccc(-c2ccncc2)cc1	none (no result: CHT block, ANO1 block, Kir21 block, Rce1 inh, CHT PAM)
Clc1ccc(CCC(Cn2ccnc2)Sc2c(Cl)cccc2Cl)cc1 (stereo not given)	none (no result: Kir21 block, Rce1 inh) | CHT act confirm 30 | HEK293 MP dye -27
CCC(=NCCc1ccccc1)c1c(O)n(C)c(=O)n(C)c1=O	CHT block -5.6, ANO1 block 25 | CHT inh conf 53% | HEK293 CHT ctr inactive | TMEM16A reconf inactive | TMEM16A Ca cntr inactive | YFP-HEK293 quench inactive | ClC-1 rat inh inactive
CC1=C2[C@@H]3OC(=O)[C@H](C)C3CC[C@@]2(C)C=CC1=O (stereo not given in full)	none
CN(C)C(=O)Oc1cccc(OCc2n(C)c3ccccc3[n+]2C)c1	CHT PAM 7 | CHT act confirm 55 | HEK293 MP dye -42
O=[N+]([O-])c1ccc(N2CC2)c([N+](=O)[O-])c1	none (no result: CHT block, ANO1 block, Kir21 block, Rce1 inh, CHT PAM)
CCCCn1c(O)c(C(C)=NCCCn2ccnc2)c(=O)[nH]c1=O	none
O=c1ccc2c(O)c3ccoc3cc2o1	none (no result: CHT block, ANO1 block, Kir21 block, Rce1 inh, CHT PAM)
CN1CCN(c2ccc3nccnc3c2)CC1	none | CHT act confirm 16 | HEK293 MP dye inactive
Cc1cc(OCC(=O)NCc2ccc(S(N)(=O)=O)cc2)c2c3c(c(=O)oc2c1)CCC3	none
Cc1cc(C)n2nc(C)[n+](C)c2n1	CHT PAM 8 | CHT act confirm 60 | HEK293 MP dye -34
O=[N+]([O-])c1ccc(N2CCCCC2)c2ncccc12	none (no result: Rce1 inh)
COC(=O)C1=C(c2cccc(C#N)c2)C[C@@H]2CC[C@H]1N2C(=O)NCC1CC1	none (no result: CHT block, ANO1 block, Kir21 block, Rce1 inh, CHT PAM)
CCc1cc2c(N3CCN(C)CC3)ncnc2s1	none
C[n+]1c(-c2ccccc2)c2cc(N)ccc2c2ccc(N)cc21	CHT PAM 9.2 | CHT act confirm 38 | HEK293 MP dye -77
N=C1c2ccccc2CN1c1cccc([N+](=O)[O-])c1	none | CHT act confirm 54 | HEK293 MP dye -38
C[C@]12CCC3C(CC[C@H]4C[C@H](O)CC[C@]34C)C1CCC2=O (stereo not given in full)	none (no result: CHT block, ANO1 block, Kir21 block, Rce1 inh, CHT PAM)
